Measurements reported in PubChem BioAssay (EPA / NIEHS).
Values joined by “and” are separate entries in the source; they are usually repeats but may differ in a detail not shown here. Identical values can stand only once. Active and inactive are the calls of the source. Rule for the calls: active = hit-call score of the fitted dose curve at least 0.9, where 1 is the maximum; inactive = score below 0.9.

Each compound was assayed on Matrix Metallopeptidase 3 (MMP3), MMP3 (gene 4314) (assay: BSK_BF4T_MMP3: BioMAP Diversity Plus: BF4T Assay for Matrix Metallopeptidase 3 (MMP3) Biomarker Activity (AID 2284271)). Details: primary human bronchial epithelial cells with fibroblasts.
Procedure: BSK_BF4T is a cell-based, multiplexed-readout assay that uses bronchial epithelial cells and dermal fibroblasts, a human vascular primary cell, with measurements taken at 24 hours after chemical dosing in a microplate: 96-well plate.BSK_BF4T_MMP3 is an assay component measured in the BSK_BF4T assay. It measures MMP-3 antibody related to regulation of gene expression using ELISA technology.Data from the assay component BSK_BF4T_MMP3 was analyzed at the endpoint, BSK_BF4T_MMP3, in the positive analysis fitting direction relative to DMSO as the negative control and baseline of activity. Using a type of binding reporter, gain or loss-of-signal activity can be used to understand protein changes. To generalize the intended target to other relatable targets, this assay endpoint is annotated to the 'protease' intended target family, where the subfamily is 'matrix metalloproteinase'.
The levels of cell surface (or secreted, indicated by the prefix "s") biomarker endpoints were measured by ELISA. Overt cytotoxicity to cells in confluent adherent cultures (all systems other than the BT system) was assessed by measuring total protein levels using sulforhodamine B (SRB) staining in parallel cultures at the time of biomarker measurements, indicated as SRB endpoints. For proliferation assays for adherent cell types, individual cell types are cultured at sub-confluence and relative cell numbers quantified by SRB staining at time points optimized for each system (48 h: 3C and CASM3C systems; 72 h: BT and HDF3CGF systems; 96 h: SAg system). SRB was performed by staining cells with 0.1% SRB after fixation with 10% TCA and reading wells at 560 nm.Viability and proliferation of PBMC (T cells) was quantified by Alamar Blue reduction for the SAg and BT systems. For PBMC viability (referred to as PBMC Cytotoxicity within the assay endpoint names), cells were plated (75,000/well in a 96-well plate) and then chemical samples added for 1 h before addition of activators, SEB and TSST-1 (20 ng/mL final concentration each). Cells were incubated for 90 h. Then, Alamar Blue (20 uL/well) (Invitrogen, Cat DAL1100) was added for 6 h, and the plates were read with a fluorescence microplate reader at 546/580 nm (excitation/emission). For PBMC proliferation, cells were plated and activated as above but incubated for only 16 h prior to addition of Alamar Blue. Plates were read after 6 h.
With `O=C(CC(=O)C(F)(F)C(F)(F)C(F)(F)F)c1cccs1` the AC50 was 37.6 µM (active) and 25.2 µM (active).
For `C=CC(=O)OCCC(F)(F)C(F)(F)C(F)(F)C(F)(F)C(F)(F)C(F)(F)C(F)(F)C(F)(F)F`, the outcome was “inactive”.
With `CN(CCO)S(=O)(=O)C(F)(F)C(F)(F)C(F)(F)C(F)(F)C(F)(F)C(F)(F)C(F)(F)C(F)(F)F` the outcome was “inactive”.
`O=P(O)(O)CCC(F)(F)C(F)(F)C(F)(F)C(F)(F)C(F)(F)C(F)(F)C(F)(F)C(F)(F)F` was tested, and the outcome was “inactive”.
`CN(Cc1cnc2nc(N)nc(N)c2n1)c1ccc(C(=O)N[C@@H](CCC(=O)O)C(=O)O)cc1` was tested, and the outcome was “inactive”.
With `O=C(O)CCC(F)(F)C(F)(F)C(F)(F)C(F)(F)C(F)(F)C(F)(F)F` the outcome was “inactive”.
With `O=C(O)CCC(F)(F)C(F)(F)C(F)(F)C(F)(F)C(F)(F)F` the outcome was “inactive”.
For `O=C(O)C(F)(F)OC(F)(F)C(F)(F)OC(F)(F)C(F)(F)OC(F)(F)C(F)(F)C(F)(F)C(F)(F)F`, the AC50 was 14.4 µM (active) and 8.19 µM (active).
`O=P(O)(O)CCC(F)(F)C(F)(F)C(F)(F)C(F)(F)C(F)(F)C(F)(F)F` was tested, and the outcome was “inactive”.
`OCC(F)(F)C(F)(F)C(F)(F)C(F)(F)C(F)(F)C(F)(F)C(F)(F)C(F)(F)C(F)(F)C(F)(F)C(F)(F)F` was tested, and the outcome was “inactive”.
For `O=S(=O)(O)C(F)(F)C(F)(F)C(F)(F)C(F)(F)C(F)(F)C(F)(F)C(F)(F)C(F)(F)C(F)(F)C(F)(F)F`, the outcome was “inactive”.
